In assay [1] the target is Beta-2 adrenergic receptor (Homo sapiens) (UniProt P07550). The experiment in a line: qHTS validation assay of beta-arrestin-biased ligands of beta2-adrenergic receptor (AID 485366). The procedure, abridged: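 Tango cells (recombinant beta2-AR with recombinant beta-arrestin; recruitment releases tTA driving luciferase) were treated with compounds titrated up to 46 microM for 18 hr at 37 degrees C. Luminescence gave %Activity, and concentration-response curves were curve-classified.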
Beta-2 adrenergic receptor (Homo sapiens), sequence (P07550 whole entry, looked up): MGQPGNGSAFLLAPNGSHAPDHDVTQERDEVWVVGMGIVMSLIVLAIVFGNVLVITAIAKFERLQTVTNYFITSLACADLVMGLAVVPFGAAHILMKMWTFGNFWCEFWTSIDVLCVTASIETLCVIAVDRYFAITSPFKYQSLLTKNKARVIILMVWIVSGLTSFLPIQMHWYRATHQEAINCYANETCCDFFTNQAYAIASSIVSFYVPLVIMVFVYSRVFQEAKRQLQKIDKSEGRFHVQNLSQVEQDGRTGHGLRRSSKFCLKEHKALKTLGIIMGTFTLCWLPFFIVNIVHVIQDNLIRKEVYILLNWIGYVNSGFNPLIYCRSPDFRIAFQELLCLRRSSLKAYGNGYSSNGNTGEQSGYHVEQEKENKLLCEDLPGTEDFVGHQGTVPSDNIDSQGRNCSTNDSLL

Assay [2] in a line: Quantitative high throughput screen for delayed death inhibitors of the malarial parasite plastid, 96 hour incubation (AID 488745). Also: nearly all actives have a fitted effect of over 70% in size. Also: potency is read from the fitted curve at half-maximal effect. The essentials:
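P. falciparum carrying an integrated firefly luciferase reporter, grown in erythrocytes (2% hematocrit, 0.1% parasitemia final) in RPMI 1640/0.5% Albumax, was exposed to compound for 96 h (two generations) at 37 C, 5% CO2. Luminescence decrease indicated growth inhibition.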

Assay [3] deals with Thioredoxin reductase 1, cytoplasmic (Rattus norvegicus) (UniProt O89049). Nature of the assay: qHTS Assay for Substrates of Mammalian Selenoprotein Thioredoxin Reductase 1 (TrxR1) (AID 488772).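 Also: NADPH fluorescence in the first read after selenite addition and not the 8 min delta; series mostly up to about 57 µM; a drop in NADPH fluorescence below the no-compound background marks a TrxR1 substrate.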 The essentials: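 Quantitative HTS in Tris-HCl buffer at pH 7.5 with EDTA and Tween-20, using rat TrxR1, 400 uM NADPH and 400 uM selenite (final). A fall in initial NADPH fluorescence relative to background marked substrate behaviour.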
Thioredoxin reductase 1, cytoplasmic (Rattus norvegicus), sequence (O89049 whole entry, looked up): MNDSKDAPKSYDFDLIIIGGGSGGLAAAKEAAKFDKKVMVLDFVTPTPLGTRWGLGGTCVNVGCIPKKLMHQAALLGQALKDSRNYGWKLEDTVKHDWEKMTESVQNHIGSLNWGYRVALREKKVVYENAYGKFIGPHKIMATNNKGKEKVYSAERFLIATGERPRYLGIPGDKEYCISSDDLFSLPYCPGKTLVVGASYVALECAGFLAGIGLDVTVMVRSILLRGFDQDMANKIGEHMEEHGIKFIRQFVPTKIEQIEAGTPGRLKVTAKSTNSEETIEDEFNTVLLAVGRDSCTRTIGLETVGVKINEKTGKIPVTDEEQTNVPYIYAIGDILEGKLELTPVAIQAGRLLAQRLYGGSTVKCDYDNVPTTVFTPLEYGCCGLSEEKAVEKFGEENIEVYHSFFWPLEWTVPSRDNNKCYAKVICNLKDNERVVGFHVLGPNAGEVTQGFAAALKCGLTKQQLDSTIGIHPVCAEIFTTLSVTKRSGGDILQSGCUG
On the technique in general: qHTS replaces the single test concentration by a dilution series.

Assay [4] shares this target. Nature of the assay: qHTS Assay for Inhibitors of Mammalian Selenoprotein Thioredoxin Reductase 1 (TrxR1) (AID 488773).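 Also: drop in NADPH fluorescence over an 8 min run after selenite addition; series mostly up to about 57 µM; nearly all actives have a fitted effect of over 40% in size.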 The conditions noted are these: Potency: inhibition. The essentials: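 Steps: enzyme (90 nM) plus NADPH (400 uM final), 5 min at ~22 deg C; compound added, 15 min; selenite (400 uM final) added; fluorescence followed for 8 min. Concentration-response curves derived from the normalized delta values.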

The target in assay [5] is Flap endonuclease 1 (Homo sapiens) (UniProt P39748). Nature of the assay: qHTS Validation Assay for the Inhibitors of Human Flap endonuclease 1 (FEN1) (AID 488816). Also: potency is read from the fitted curve at half-maximal effect. The essentials: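 FEN1, dispensed as a 10 nM reagent, was preincubated with pin-transferred compounds for 15 min at room temperature before substrate was added (50 nM final). Plates were read at 0 and 15 min, and a four-parameter Hill equation was fitted to the concentration-response data.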
Flap endonuclease 1 (Homo sapiens), sequence (P39748 whole entry, looked up): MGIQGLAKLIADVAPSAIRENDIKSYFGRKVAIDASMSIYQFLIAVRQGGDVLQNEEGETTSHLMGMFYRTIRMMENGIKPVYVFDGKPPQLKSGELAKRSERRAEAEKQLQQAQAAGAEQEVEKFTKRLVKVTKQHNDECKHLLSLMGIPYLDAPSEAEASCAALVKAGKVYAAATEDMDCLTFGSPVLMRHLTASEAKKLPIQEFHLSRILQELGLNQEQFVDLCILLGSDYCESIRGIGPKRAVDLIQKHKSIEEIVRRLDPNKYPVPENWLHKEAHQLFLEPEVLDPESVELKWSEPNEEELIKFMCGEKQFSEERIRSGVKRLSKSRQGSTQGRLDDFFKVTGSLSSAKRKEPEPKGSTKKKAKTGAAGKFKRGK

Assay [6] concerns the target M-phase phosphoprotein 8 (Homo sapiens) (UniProt Q99549). Nature of the assay: qHTS Validation Assay for Inhibitors for MPP8 Chromodomain Interactions with Methylated Histone Tails (AID 488949). Also: nearly all actives have a fitted effect of over 55% in size. Also: potency is read from the fitted curve at half-maximal effect. The procedure, abridged: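 MPP8 (50 nM) was preincubated with biotinylated H3(1-18)K9me3 peptide (50 nM) in PBS pH 7.4, 0.01% Tween-20 for 30 min at room temperature, then with compounds for 30 min; binding was detected by AlphaScreen.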

Assay [7] concerns the target Chromobox protein homolog 1 (Homo sapiens) (UniProt P83916). The experiment in a line: qHTS Validation Assay for Inhibitors of HP1-beta Chromodomain Interactions with Methylated Histone Tails (AID 488953). Also: nearly all actives have a fitted effect of over 50% in size. Also: potency is read from the fitted curve at half-maximal effect. The procedure, abridged: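 HP1-beta (50 nM) was preincubated 30 min at room temperature with biotinylated H3(1-18)K9me3 peptide (50 nM) in PBS pH 7.4, 0.01% Tween-20, then with compounds 30 min. AlphaScreen signal was read after streptavidin donor/nickel chelate acceptor beads (10 ug/mL final).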

In assay [8] the target is Methanococcus maripaludis chaperonin (MmCpn) (UniProt Q6LX38). Nature of the assay: High-Throughput Screening for Modulators of Cytosolic Chaperonin Activity: MmCpn Primary Screen (AID 488978).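 Also: 50 nM MmCpn enzyme hydrolysing 30 µM ATP at 37 °C.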 The essentials: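 MmCpn (50 nM final) was preincubated with compound 5 min at RT, then 30 uM ATP (final) was added and the reaction ran 10 min at 37C. ADP produced was detected by Transcreener HTRF (ex 320 nm; em 590/665 nm).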
Methanococcus maripaludis chaperonin (MmCpn), sequence (Q6LX38 1-543): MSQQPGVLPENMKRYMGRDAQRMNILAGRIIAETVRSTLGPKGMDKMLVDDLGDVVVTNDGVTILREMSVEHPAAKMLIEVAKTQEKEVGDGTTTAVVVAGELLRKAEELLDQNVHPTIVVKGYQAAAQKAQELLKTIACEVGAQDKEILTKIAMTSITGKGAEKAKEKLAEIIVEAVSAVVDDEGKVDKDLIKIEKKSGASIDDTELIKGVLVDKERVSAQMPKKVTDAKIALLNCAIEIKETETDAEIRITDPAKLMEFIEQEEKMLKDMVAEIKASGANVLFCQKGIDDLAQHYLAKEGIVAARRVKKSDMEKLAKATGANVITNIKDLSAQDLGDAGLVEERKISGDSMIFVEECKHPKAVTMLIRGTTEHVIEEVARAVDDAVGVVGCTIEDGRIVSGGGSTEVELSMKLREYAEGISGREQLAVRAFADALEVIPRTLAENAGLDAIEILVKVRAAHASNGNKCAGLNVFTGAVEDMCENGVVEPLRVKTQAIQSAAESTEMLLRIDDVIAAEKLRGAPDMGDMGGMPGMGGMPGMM

Assay [9] can be described thus: Quantitative high throughput screen for delayed death inhibitors of the malarial parasite plastid, 48 hour incubation (AID 488752). Also: nearly all actives have a fitted effect of over 65% in size. Also: potency is read from the fitted curve at half-maximal effect. The essentials: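 Erythrocytes infected with P. falciparum carrying an integrated firefly luciferase reporter (2% hematocrit, 0.1% parasitemia final) were exposed to compounds in RPMI 1640/0.5% Albumax for 48 h at 37 C, 5% CO2. Growth inhibition was scored as reduced luminescence.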

The results in this text go back to PubChem BioAssay (NCATS).

Molecules are shown by their SMILES. Values joined by “and” are separate entries in the source; they are usually repeats but may differ in a detail not shown here. Equal entries are not always repeated. Results filed as inconclusive are left out. A structure can be active in one record and inactive in another. Active and inactive are the calls of the source. Calls follow the shape of the dose curve; as a rule, active = well fitted curve in the direction sought with a large enough effect; inconclusive = small, poorly fitted or top-dose-only effect, or another doubt; inactive = no such curve, though single readings can be large; an effect the other way counts as inactive or inconclusive.

M-phase phosphoprotein 8 (Homo sapiens), sequence (Q99549 whole entry, looked up): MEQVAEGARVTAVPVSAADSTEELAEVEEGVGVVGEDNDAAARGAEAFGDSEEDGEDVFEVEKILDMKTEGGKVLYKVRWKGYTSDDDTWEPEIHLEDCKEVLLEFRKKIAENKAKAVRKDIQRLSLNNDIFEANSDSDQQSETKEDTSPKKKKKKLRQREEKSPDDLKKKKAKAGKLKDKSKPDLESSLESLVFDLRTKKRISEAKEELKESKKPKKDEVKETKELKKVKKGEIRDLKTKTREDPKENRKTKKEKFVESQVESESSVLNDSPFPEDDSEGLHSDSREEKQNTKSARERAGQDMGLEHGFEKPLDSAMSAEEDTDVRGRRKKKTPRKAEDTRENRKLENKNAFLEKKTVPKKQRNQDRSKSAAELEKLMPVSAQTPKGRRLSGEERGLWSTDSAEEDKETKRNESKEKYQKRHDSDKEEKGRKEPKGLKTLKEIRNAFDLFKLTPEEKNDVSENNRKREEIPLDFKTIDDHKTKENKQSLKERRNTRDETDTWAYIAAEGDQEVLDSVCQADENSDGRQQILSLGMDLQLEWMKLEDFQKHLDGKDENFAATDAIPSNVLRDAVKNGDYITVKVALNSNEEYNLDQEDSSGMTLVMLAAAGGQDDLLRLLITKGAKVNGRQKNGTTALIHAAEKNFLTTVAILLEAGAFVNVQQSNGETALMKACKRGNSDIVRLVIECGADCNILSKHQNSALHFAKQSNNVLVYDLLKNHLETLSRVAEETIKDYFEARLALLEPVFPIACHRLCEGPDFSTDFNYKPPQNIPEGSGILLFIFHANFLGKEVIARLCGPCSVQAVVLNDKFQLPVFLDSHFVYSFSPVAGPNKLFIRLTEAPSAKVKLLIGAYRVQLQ
Chromobox protein homolog 1 (Homo sapiens), sequence (P83916 whole entry, looked up): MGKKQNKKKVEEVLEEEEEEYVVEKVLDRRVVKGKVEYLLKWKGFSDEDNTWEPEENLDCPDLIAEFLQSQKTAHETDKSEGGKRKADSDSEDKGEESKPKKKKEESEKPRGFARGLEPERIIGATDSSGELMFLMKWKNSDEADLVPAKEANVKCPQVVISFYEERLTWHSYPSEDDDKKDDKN

`N[C@@H](CCCC(=O)O)C(=O)O`: the outcome in assay [1], in [3] and in [8] was inactive. In addition, the Potency result in assay [2], in assay [4], in [5], in assay [6] and in assay [7] was “inactive” each time.

As to `COc1ccc2c(c1)CCC1C2CC[C@@]2(C)C1CC[C@@H]2NCCCCCCN1C(=O)C=CC1=O` (some centres not stated), the result in [1], in assay [3] and in [8] was inactive. The Potency entry in assay [2], in assay [4] and in assay [5] was “inactive” throughout.

Regarding `NCCNS(=O)(=O)c1cccc2c(Cl)cccc12`, the compound was called inactive in assay [1] and in assay [3]. Further, the Potency entry in assay [4], in [5], in assay [6] and in assay [7] was “inactive” throughout.

As to `C=CCn1c(=O)c2c(nc(-c3ccc(S(=O)(=O)O)cc3)n2C)n(C)c1=O`, the outcome in assay [1], in assay [3] and in assay [8] was inactive. Further, the Potency entry in [9], in [4] and in assay [6] was “inactive” each time.

On to `CC(C)(CO)Cc1cc(C(C)(C)C)c(O)c(C(C)(C)C)c1`, for which the result in assay [1], in assay [3] and in [8] was inactive. Moreover, the Potency entry in assay [2], in assay [5] and in assay [6] was “inactive” throughout.

For the compound `NC1CCN(O)C1=O` (configuration not stated), the compound was classed as inactive in [1] and in assay [3]. In addition, the Potency result in assay [4], in assay [5], in [6] and in assay [7] was “inactive” in each case.

Turning to `CC[n+]1c(/C=C/C=C2/N(C)c3ccccc3C2(C)C)sc2ccccc21`, the outcome in assay [1], in assay [3] and in assay [8] was inactive. The Potency entry in assay [4] was “inactive”. The Potency in assay [5] was 26.7 µM (active); in [6], 15 µM (active); in [7], 25.1 µM (active).

Take `C[C@H](O)C(=O)C1=Nc2c(nc(N)[nH]c2=O)NC1`: the compound was called inactive in [1], in [3] and in assay [8]. Besides, the Potency result in assay [9], in assay [4], in [6] and in [7] was “inactive” throughout.

Consider `CCCCCC(O)CCCC(=O)O` (configuration not stated), for which the compound was classed as inactive in [1], in assay [3] and in assay [8]. The Potency result in assay [9], in [5], in assay [6] and in assay [7] was “inactive” in each case.

As for `CN(C)C(=O)/N=N/C(=O)N(C)C`, the result in assay [1], in assay [3] and in assay [8] was inactive. Further, the Potency result in assay [9] and in assay [5] was “inactive” throughout. For the same compound, the Potency in assay [6] is 31.6 µM (active) and inactive; in [7], 20 µM (active).

As to `CCCOC(=O)c1c(-c2ccccc2)nc(CC)c(C(=O)SCC)c1CCC`, the outcome in assay [1], in assay [3] and in [8] was inactive. In addition, the Potency entry in assay [4], in assay [5], in [6] and in assay [7] was “inactive” in each case.

`O=c1cc(O)cc(/C=C/c2ccc(O)c(O)c2)o1`: the call in assay [1], in assay [3] and in assay [8] was inactive. The Potency entry in assay [9] was “inactive”. Moreover, the Potency in [6] is 5.32 µM (active).

As to `Nc1nc2c(nc(Br)n2C2OC3COP(=O)(O)O[C@@H]3C2O)c(=O)[nH]1` (some centres not stated), the compound was called inactive in assay [1] and in assay [3]. Besides, the Potency entry in assay [4], in [5], in assay [6] and in [7] was “inactive” each time.

With `NCC(O)C1CCCCCCC1` (configuration not stated), the compound was called inactive in [1], in assay [3] and in assay [8]. Moreover, the Potency result in assay [2], in assay [4], in assay [5], in assay [6] and in assay [7] was “inactive” each time.

On to `NC(=O)c1cc[n+](CC2=C(C(=O)O)N3C(=O)[C@@H](NC(=O)[C@@H](c4ccccc4)S(=O)(=O)[O-])[C@H]3SC2)cc1`, for which the compound was called inactive in assay [1], in assay [3] and in assay [8]. Also, the Potency entry in assay [9], in assay [5] and in assay [6] was “inactive” throughout.

As to `O=C(O)C1=CCCN(CCON=C(c2ccccc2)c2ccccc2)C1`, the compound was called inactive in assay [1], in [3] and in assay [8]. Moreover, the Potency result in [9], in assay [4], in assay [5] and in assay [6] was “inactive” in each case.

As for `CCN1C(=O)C=CC1=O`, the compound was classed as inactive in assay [1], in assay [3] and in assay [8]. In addition, the Potency entry in assay [9], in [5] and in [6] was “inactive” each time.

Regarding `c1ccc2nc(C3=NCCN3)ccc2c1`, the compound was called inactive in assay [1], in [3] and in assay [8]. Further, the Potency entry in assay [2], in assay [6] and in assay [7] was “inactive” throughout.

With `N[C@@H](CCC(=O)N[C@H](CSN=O)C(=O)NCC(=O)O)C(=O)O`, the outcome in [1] and in assay [3] was inactive. Also, the Potency result in assay [9], in [4], in assay [5] and in [6] was “inactive” in each case.

With `CCN(CC)CCCCCCCCOC(=O)c1cc(OC)c(OC)c(OC)c1`, the outcome in assay [1], in assay [3] and in [8] was inactive. Besides, the Potency in assay [2] was 18.5 µM (active). In addition, the Potency result in assay [4], in assay [5], in assay [6] and in assay [7] was “inactive” each time.

On to `OCC1NCC(O)C(O)C1O` (configuration not stated), for which the result in assay [1], in [3] and in [8] was inactive. Further, the Potency entry in [2], in assay [4], in [6] and in [7] was “inactive” each time.

Take `O=C1Nc2ccc(I)cc2/C1=C/c1cc(Br)c(O)c(Br)c1`: the compound was classed as inactive in [1], in assay [3] and in assay [8]. Also, the Potency result in assay [9] was “inactive”. The Potency in assay [6] is 14.1 µM (active) and 9.47 µM (active); in assay [7], 11.2 µM (active).

For the compound `O=C(O)c1ccccc1Nc1cccc(OCc2ccc3ccccc3n2)c1`, the result in assay [1], in [3] and in assay [8] was inactive. For the same compound, the Potency result in assay [2], in [4] and in [5] was “inactive” throughout. In assay [6], the Potency is 39.8 µM (active) and inactive.

Turning to `CCCCS(=N)(=O)CC[C@H](N)C(=O)O` (some centres not stated), the result in assay [1], in assay [3] and in assay [8] was inactive. In addition, the Potency entry in [9], in [4], in assay [5], in assay [6] and in [7] was “inactive” each time.

Take `O=C(O)C1=CCCNC1`: the outcome in assay [1] and in assay [3] was inactive. Also, the Potency result in assay [9], in [4], in [5] and in assay [6] was “inactive” throughout.

Take `COc1ccc(CCn2nnnc2C2(c3ccc(C)cc3)CC2)cc1`: the outcome in assay [1] and in [3] was inactive. Moreover, the Potency entry in [4], in assay [5], in assay [6] and in assay [7] was “inactive” throughout.

For the compound `Nc1ccc(-c2nc3ccc(-c4nc5ccc(N)cc5[nH]4)cc3[nH]2)cc1`, the outcome in assay [1] and in assay [3] was inactive. For the same compound, the Potency was 0.415 µM (active) in [9]; 21.2 µM (active) in [5]; 44.7 µM (active) and 26.7 µM (active) in [6]; 39.8 µM (active) in assay [7]. Also, the Potency result in assay [4] is “inactive”.

Take `N=C(N)c1ccc(OCCCCCOc2ccc(C(=N)N)cc2)cc1` (tested in a mixture with another compound): the compound was called inactive in [1], in [3] and in assay [8]. Also, in assay [9], the Potency is 0.185 µM (active). Besides, the Potency result in assay [6] and in assay [7] was “inactive” each time.

With `Cn1cc(C(=O)OCC2CCN(CCNS(C)(=O)=O)CC2)c2ccccc21`, the outcome in assay [1], in assay [3] and in [8] was inactive. Moreover, the Potency result in assay [9], in assay [4], in assay [5], in assay [6] and in assay [7] was “inactive” in each case.

On to `CCC1(O)CC2CN(CCc3c([nH]c4ccccc34)[C@@](C(=O)OC)(c3cc4c(cc3OC)N(C=O)C3[C@]45CCN4CC=C[C@@](CC)([C@@H](OC(C)=O)[C@]3(O)C(=O)OC)[C@H]45)C2)C1` (some centres not stated), for which the outcome in assay [1], in [3] and in assay [8] was inactive. For the same compound, the Potency in assay [9] is 0.131 µM (active). The Potency result in assay [4], in [5] and in assay [6] was “inactive” in each case.

Take `Cc1ccccc1/C=C/C1=NCCN1`: the call in [1], in assay [3] and in assay [8] was inactive. Also, the Potency entry in [9], in assay [4], in assay [5], in assay [6] and in [7] was “inactive” throughout.
